For 19 molecules, outcome results are on record in PubChem BioAssay AID837 (The Scripps Research Institute Molecular Screening Center, 2007).

The structures appear in SMILES notation. Active and inactive are the calls of the source.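 The calls were made as follows: active = relative FRET score above 0.01, or acceptor fluorescence over 30% below the sample-well median; inactive = the rest.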

The target in this assay is Protein Rev (Human immunodeficiency virus type 1 group M subtype B (isolate WMJ22)) (UniProt P05866). The experiment in a line: disruptors of Rev peptide-RRE RNA complex – biochemical, FRET, acceptor and relative FRET calls, confirmation (AID 837).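 Also: relative FRET combines rise in Cy5 acceptor with fall in fluorescein donor.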 As to conditions: Fl-Rev peptide / Cy5-RRE RNA FRET, 1536-well; at 8 µM.
Sequence of Protein Rev (Human immunodeficiency virus type 1 group M subtype B (isolate WMJ22)) (P05866 whole entry, looked up): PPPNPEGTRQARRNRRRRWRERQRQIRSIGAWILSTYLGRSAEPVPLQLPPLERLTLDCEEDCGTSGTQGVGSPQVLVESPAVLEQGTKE

Turning to `C=CCn1c(=N)n(CC(O)COc2ccc(OC)cc2)c2ccccc21` (centres undefined), the outcome was inactive.
The result for `CCN(CC)CCCNC(=O)c1cc(-c2ccc(Cl)c(Cl)c2)on1` reads “inactive”; that for `Cc1cc(-c2nc3c4c5c(sc4[nH]c(=O)n3n2)CCC5)c(C)o1`, “inactive”.
Next, `Cc1ccc2[nH]c(=O)c3cc(C(=O)NCCN4CCN(C)CC4)sc3c2c1`: “inactive”; `COc1ccc(NC(=O)Nc2ccc(N(C)C)cc2)cc1`: “inactive”.
For `COc1cccc(OC)c1-c1nn2c(-c3cc(-c4ccccc4)n[nH]3)nnc2s1`, the result was active.
Next, `O=C(N/N=C/c1cccc(F)c1)c1cc(-c2ccco2)nc2ccccc12`: “active; quenches the donor”; `N=c1n(CCO)c2ccccc2n1CCOc1ccccc1`: “inactive”; `COc1ccccc1NC1=NC(c2ccc(Cl)cc2)N=C(N)N1` (centres undefined): “active”.
Next, `OCCN=c1cc(-c2ccccc2)oc2ccc(Cl)cc12`: “inactive”; `C[n+]1c2n(c3ccccc31)N=C(c1ccc(Br)cc1)CS2`: “inactive”; `CC(Nc1nc(N2CCCCC2)nc2ccccc12)c1ccccc1` (centres undefined): “inactive”.
As for `COc1ccc(Nc2nc(N3CCCCC3)c3ccccc3n2)cc1`, the result was inactive.
As for `CC(C)OC(=O)c1c2nc3ccccc3nc2n2c1[nH]c(=O)c1ccccc12`, the outcome was inactive.
The result for `NCCCCCc1nnc(SC/C=C/c2ccccc2)o1` reads “inactive”.
Next, `O=C(O)c1ccc2c(c1)[C@@H]1C=CC[C@@H]1[C@H](c1ccccn1)N2`: “inactive; quenches the donor”; `c1ccc(CSc2ncnc3c2cnn3Cc2ccccc2)cc1`: “inactive”; `CCC1=NNc2cccc3c(OC)ccc1c23`: “inactive”.
On to `CCN(CC)CCOCCOc1cc(C)c(Cl)c(C)c1`, for which the call was inactive.
